Several values for one entry are separate records, joined by “and”; a condition that tells them apart may be missing. Equal entries are not always repeated. Screen size: about 300,000 compounds; about 37,000 (12%) were called active. Many of the other results were omitted from the sample, so actives are more common in it than they were. A number with no mark means an inactive call. Rule as the data show it: active = max response mostly above about 13% (no sharp cut-off); inactive = mostly below about 14%.
Assay: Cycloheximide Counterscreen for Small Molecule Inhibitors of Shiga Toxin; also: read at 38.3 µM for the half of the compounds with a filed dose; 0% is about no effect
Conditions: cell reporter, cycloheximide protein synthesis inhibition counterscreen; stronger effect = higher value

| Compound | max response |
| --- | --- |
| Cc1csc(NC(=O)NC2(C(F)(F)F)Oc3ccccc3O2)n1 | 1.16% |
| C[C@@H]1C[C@@H]2O[C@H]2/C=C\C=C\C(=O)Cc2c(Cl)c(O)cc(O)c2C(=O)O1 | 8.16% (active) |
| O=C(Oc1ccc(Br)cc1C(=S)N1CCOCC1)c1cccc([N+](=O)[O-])c1 | -2.16% |
| CC(Oc1ccccc1[N+](=O)[O-])C(=O)N/N=C/c1ccoc1 (stereo not drawn) | -2.14% |
| Cc1cc(-c2n[nH]c(=S)n2/N=C/C(Br)=C/c2ccccc2)n[nH]1 | 95.8% (active) |
| Cc1cccc(N(C)C(=O)c2cc(S(=O)(=O)N3CCCCC3)c[nH]2)c1 | -1.63% |
| O=C(Nc1nnc(SCc2c(Cl)cccc2Cl)s1)C1CCCO1 (stereo not drawn) | 28% (active) |
| O=C(Nc1ccc(Cl)cc1)Nc1ccc(C(=O)N2CCOCC2)cc1 | 15.1% |
| CCc1nn(CC(=O)N2CCN(c3cc(C)ccc3C)CC2)c(=O)c2cc3occc3n12 | -8.63% |
| Cc1noc(C)c1-c1ccc2ncnc(NCc3ccc(F)c(F)c3)c2c1 | -5.05% |
| OCC1(Cc2ccccc2C(F)(F)F)CCN(Cc2ccncc2)CC1 | 0.237% |
| COc1cc(CCC(=O)N2CCN(c3ccccc3Cl)CC2)cc(OC)c1OC | -5.65% |
| Cc1ccc(F)cc1NC(=O)c1cccc(N(C)C)c1 | 28.9% (active) |
| CN1C(=O)C(CC(=O)Nc2ccccc2)S/C1=N/c1nccs1 (stereo not drawn) | -0.83% |
| O=C(Nc1ccc(S(=O)(=O)Nc2ccccn2)cc1)c1ccccc1 | -3.7% |
| Cc1ccc(OCC(=O)Nc2ccc(C(=O)O)cc2NC(=O)COc2ccc(C)c(C)c2)cc1C | 7.55% |
| O=C(N/N=C/c1ccc([N+](=O)[O-])cc1)C(=O)N1CCCC1 | -0.79% |
| Cc1ccc2c(c1)C(c1ccccc1)N(C(=O)c1ccc(S(=O)(=O)N3CCOCC3)cc1)CC(=O)N2 (stereo not drawn) | -1.59% |
| CCC1CCCCN1C(=S)Nc1ccc(SC(F)F)cc1 (stereo not drawn) | 1.07% |
| COc1ccc(C2CC(c3cccs3)=NN2C(=O)COC(=O)c2cc3ccccc3cc2O)cc1OC (stereo not drawn) | -1.77% |

| Compound | max response |
| --- | --- |
| CCN1C(=O)/C(=C2/Sc3ccccc3N2CCCS(=O)(=O)O)SC1=S | -1.1% and 2.76% |
| CN=c1scc(-c2cc(OC)ccc2OC)n1/N=C/c1c(C)[nH]c2ccccc12 | 15.1% (active) |
| CCOC(=O)C1=C(C)NC2=C(C(=O)CC(C)(C)C2)C1c1ccsc1 (stereo not drawn) | 8.09% |
| Cc1ccc(COc2ccc(C(=O)NN)cc2)cc1 | 15.8% |
| COc1ccc2ccccc2c1CNc1nnnn1C | -2.6% |
| COc1cccc(CNCc2ccc3c(c2)OCO3)c1 | 7.15% |
| Cc1ccc(Nc2ccccc2N)cc1 | 33.2% (active) |
| O=C(CSCc1ccccc1)N1CCc2ccccc21 | 50.5% (active) |
| COc1cc2nc(Cl)nc(NCCO)c2cc1OC | -1.72% |
| COc1ccccc1CCNS(=O)(=O)c1cc2c3c(c1)C(C)C(=O)N3CCC2 (stereo not drawn) | 4.12% |
| CC(C)n1c(NCc2c[nH]c3ccccc23)nc2ccccc21 | 5.28% |
| Cc1ccsc1/C=N/n1c(=S)[nH]nc(C)c1=O | -1.56% |
| O=C(CN1C(=O)NC(Cc2ccccc2)(Cc2ccccc2)C1=O)NCC1CCCCC1 | -2.12% |
| CC(=O)N1c2ccc(S(=O)(=O)N3CCCC(C(=O)Nc4cccc(F)c4)C3)cc2CC1C (stereo not drawn) | -3.59% |
| COc1ccc(-c2cc3n(n2)CCc2nc4ccccc4n2-3)cc1 | 9.75% (active) |
| CC(=O)Nc1ccc(N2CCOCC2)c(C(=O)Nc2cccc(C)c2)c1 | -4.06% |
| C=CCOc1nc2c(c(=O)n(C)c(=O)n2C)n1Cc1ccc(Cl)cc1Cl | -2.08% |
| COc1cccc(NC(=O)c2ccccc2SC)c1 | 2.56% |
| Cc1cc(=O)oc2cc(NC(=O)C3CC(=O)N(Cc4ccccc4)C3)ccc12 (stereo not drawn) | 5.63% |
| Cc1cccc(/C=N/NC(=O)CNc2cccc3ccccc23)n1 | 45.5% (active) |

| Compound | max response |
| --- | --- |
| Cc1cccc[n+]1CC(=O)c1ccccc1 | 0.405% |
| CN(C)S(=O)(=O)N1CCC(Oc2cccc(C(=O)NCCCC3CCCC3)c2)CC1 | 52.4% (active) |
| Nc1cccc(-c2cc(-c3ccccc3)nc(-c3cccc(N)c3)n2)c1 | -5.19% |
| O=C1CS(=O)CN1c1ccc(Oc2ccccc2)cc1 (stereo not drawn) | -1.61% |
| C=CCNc1nc(N)c(C(=C(C#N)C#N)c2ccccc2)s1 | 1.38% |
| CN(Cc1c(F)cccc1Cl)S(=O)(=O)c1cccs1 | -2.55% |
| CC(=O)Nc1nc(N(C)C)nc(N(C)C)n1 | 26.5% (active) |
| COc1ccc(CNC(=O)[C@H](Cc2c[nH]c3ccccc23)NC(C)=O)cc1OC | -3.86% |
| COc1ccccc1CN1CCN(Cc2cc(OC)c(OC)cc2OC)CC1 | 3.57% |
| COC(=O)[C@H](Cc1ccccc1)NC(=O)[C@@H]1C[C@H]1[C@@H](NC(=O)OCc1ccccc1)c1ccccc1 | -3.05% |
| CC1CC(C)CN(C(=O)CSc2ccsc2[N+](=O)[O-])C1 (stereo not drawn) | 25.5% |
| O=C(c1ccco1)N1CCN(C(=O)c2cc(-c3ccccc3F)no2)CC1 | 24.9% (active) |
| Cn1nc(-c2ccccc2)c(-c2nc(-c3ccc(Cl)cc3)no2)c1Cl | 7.15% |
| CCOc1cc(C(=O)O)ccc1OCCOc1ccccc1 | -8.53% |
| CCCCSc1nnc2c(n1)OC=Nc1ccccc1-2 | 12.2% |
| CC(=O)C1C(c2ccc(Cl)cc2)NC(=O)NC1(O)C(F)(F)F (stereo not drawn) | -2.92% |
| CCN(C(=O)CSc1nc2ccccc2n1CC)C1CCS(=O)(=O)C1 (stereo not drawn) | 1.92% |
| CC(=O)N1CC(C)c2scc(C)[n+]2-c2ccccc21 (stereo not drawn) | -4.21% |

Source: PubChem BioAssay AID2314 (National Center for Advancing Translational Sciences (NCATS), 2010)
